SMILES strings stand for the structures. Unmarked numbers belong to inactive results. Results filed as inconclusive are left out. Calls of active or inactive are those of the source. Calls follow the shape of the dose curve; as a rule, active = well fitted curve in the direction sought with a large enough effect; inconclusive = small, poorly fitted or top-dose-only effect, or another doubt; inactive = no such curve, though single readings can be large; an effect the other way counts as inactive or inconclusive.

Test [1] deals with Glutathione peroxidase 1 (Homo sapiens) (UniProt P07203). The test can be described thus: Primary qHTS Assay for Inhibitors of Recombinant Selenoprotein Glutathione Peroxidase 1 (GPX1) (AID 1845191). Also: nearly all actives have a fitted effect of over 65% in size. As to activity, negative = inhibition: % is scaled to controls: 0 for no effect and ±100 for the full control effect. The method, boiled down: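 GR-coupled assay: compounds preincubated 30 min at room temperature with GPX1, then reaction started with CHP; final 10 nM GPX1, 1 mM GSH, 0.5 mM CHP, 0.5 mM NADPH, 100 nM GR, 0.01% BSA, pH 7.5 Tris buffer. NADPH fluorescence (340/450 nm) read at 0 and 15 min.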
Background: qHTS replaces the single test concentration by a dilution series.

The target of test [2] is Phospholipid hydroperoxide glutathione peroxidase GPX4 (Homo sapiens) (UniProt P36969). The test can be described thus: Primary qHTS Assay for Inhibitors of Recombinant Selenoprotein Glutathione Peroxidase 4 (GPX4) (AID 1845192). Also: nearly all actives have a fitted effect of over 65% in size. As to activity change, negative = inhibition: series mostly up to about 50 µM; % is scaled to controls: 0 for no effect and ±100 for the full control effect. The method, boiled down:
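GR-coupled assay: recombinant GPX4 preincubated 30 min with compound at room temperature; final 200 nM GPX4, 1 mM GSH, 0.5 mM cumene hydroperoxide, 0.5 mM NADPH, 100 nM GR, 0.01% BSA, pH 7.5 Tris. NADPH fluorescence (340/450 nm) read at 0 and 15 min.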

Test [3] has as its target Luciferin 4-monooxygenase (Photinus pyralis) (UniProt P08659). The test can be described thus: Primary firefly luciferase (FLuc) qHTS assay for identification of artifact compounds. (AID 1845220). Also: nearly all actives have a fitted effect of over 60% in size.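 As to activity change, negative = inhibition: series mostly up to about 54 µM; plate controls were DMSO vehicle for no effect and no enzyme for full effect.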 The method, boiled down: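 Titrated compounds were incubated 15 min at RT, protected from light, with luciferin and ATP at 10 uM; reaction started with 10 nM FLuc, luminescence imaged at 5 min, and concentration-response fitted by Hill equation.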

Test [4] is described as follows: Primary fluorescence-based thiol-reactive (MSTI) qHTS assay for identification of artifact compounds. (AID 1845221). Also: nearly all actives have a fitted effect of over 65% in size. Also: potency is read from the fitted curve at half-maximal effect.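 As to activity change, negative = thiol reactive: series mostly up to about 54 µM; thiol-reactive compounds lower the probe fluorescence signal.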 The method, boiled down: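 In PBS pH 7.4 with 2% DMSO, each compound met 4 uM MSTI for one hour at ambient temperature, shielded from light, before fluorescence detection.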
In test [5] the test system is Nanoluciferase (engineered Oplophorus gracilirostris luciferase). The test can be described thus: Primary Nanoluciferase (NLuc) qHTS assay for identification of artifact compounds. (AID 1845222).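 Also: NLuc secreted into diluted conditioned medium of S16 cells; series mostly up to about 54 µM; 0% = DMSO and -100% = no enzyme.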 The method, boiled down:
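qHTS format, against NLuc in S16 cell-conditioned medium. Nano-Glo substrate 1:100 was added after 15 min at room temperature. Luminescence was taken after a further 5 min.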

Phospholipid hydroperoxide glutathione peroxidase GPX4 (Homo sapiens), sequence (P36969 whole entry, looked up): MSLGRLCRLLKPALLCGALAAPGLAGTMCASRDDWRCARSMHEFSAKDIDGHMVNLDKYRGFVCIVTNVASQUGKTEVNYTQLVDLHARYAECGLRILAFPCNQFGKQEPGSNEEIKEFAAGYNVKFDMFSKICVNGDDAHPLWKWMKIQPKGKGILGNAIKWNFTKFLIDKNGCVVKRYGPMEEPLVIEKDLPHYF
Glutathione peroxidase 1 (Homo sapiens), sequence (P07203 whole entry, looked up): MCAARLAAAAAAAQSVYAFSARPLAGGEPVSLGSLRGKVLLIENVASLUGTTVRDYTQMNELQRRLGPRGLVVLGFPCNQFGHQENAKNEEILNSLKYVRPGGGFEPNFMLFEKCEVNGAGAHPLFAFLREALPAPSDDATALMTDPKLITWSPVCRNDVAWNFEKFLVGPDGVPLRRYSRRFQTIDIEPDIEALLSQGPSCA

`CCc1c[nH]c2ncnc(N3CC[C@](N)(CNC(=O)c4ccc(F)cc4F)C3)c12`: the Potency entry in test [1], in test [2], in test [3], in test [4] and in test [5] was “inactive” throughout.

`O=C(OC1CN2CCC1CC2)N1CCc2ccccc2C1c1ccccc1` (stereo not given): the Potency entry in test [1], in test [2], in test [3], in test [4] and in test [5] was “inactive” in each case.

In the case of `COc1ccc(CCc2nc3cc(-c4c(C)noc4C)ccc3n2CC(C)N2CCOCC2)cc1Cl` (stereo not given), the Potency entry in test [1], in test [2], in test [3], in test [4] and in test [5] was “inactive” each time.

As for `C=C[C@@]1(C)C=C2C(=O)C(O)=C3[C@](C)(C(=O)O)CC[C@@H]4C[C@]34[C@]2(O)C(=O)C1`, the Potency result in test [1], in test [2], in test [3] and in test [5] was “inactive” each time. For the same compound, the Potency in test [4] was 13.1 µM (active).

Turning to `C[C@@H]1O[C@@H](O[C@H]2CC[C@@]3(C)C(CC[C@]4(C)C3CC=C3[C@@H]5CC(C)(C)CC[C@]5(C(=O)O[C@@H]5O[C@H](CO)[C@@H](O)[C@H](O)[C@H]5O)CC[C@]34C)[C@]2(C)CO)[C@H](O)[C@H](O[C@@H]2O[C@H](CO)[C@@H](O)[C@H](O)[C@H]2O)[C@H]1O` (stereo not given in full), the Potency entry in test [1] and in test [2] was “inactive” in each case. The outcome in test [3] is “inactive [at 11.6 µM]”. The activity change, negative = thiol reactive in test [4] was 278% [at 11.5 µM]. In addition, in test [5], the activity, negative = inhibition is 2.95% [at 11.6 µM].

With `CC(C)(O)c1ccn2c(-c3ccc(F)c(-c4ccc(F)cc4C#N)c3)cnc2c1F`, the Potency entry in test [1], in test [2], in test [3], in test [4] and in test [5] was “inactive” in each case.

Consider `O=C(Nc1ccnc(NC(=O)C2CC2)c1)c1c(Cl)cccc1Cl`, for which the Potency entry in test [1], in test [2], in test [3], in test [4] and in test [5] was “inactive” in each case.

`COc1cc(Br)c(S(=O)(=O)Nc2ccc(Cl)c(O[C@@H]3CCN(C)C3)c2)cc1OC`: the Potency result in test [1], in test [2], in test [3], in test [4] and in test [5] was “inactive” each time.

Regarding `CCC/C=C/C(=O)O[C@H]1CC(C)(C)CC2[C@@]13[C@H](O)C[C@]1(C)[C@@]2(CCC2[C@@]4(C)CC[C@H](O[C@@H]5O[C@H](C(=O)O)[C@@H](O)[C@H](O[C@@H]6O[C@H](CO)[C@H](O)[C@H](O)[C@H]6O[C@@H]6O[C@@H](C)[C@H](O)[C@@H](O)[C@H]6O[C@@H]6OC[C@](O)(CO)[C@H]6O)[C@H]5O[C@@H]5O[C@H](CO)[C@H](O)[C@H](O)[C@H]5O)C(C)(C)C4CC[C@]21C)O[C@H]3O` (stereo not given in full), the outcome in test [1] was “inactive [at 9.52 µM]”. The activity change, negative = inhibition in test [2] was -7.28% [at 9.73 µM]; in test [3] it was 0.937% [at 11.6 µM]. In addition, in test [4], the activity change, negative = thiol reactive is 163% [at 11.5 µM]. Besides, the activity, negative = inhibition in test [5] was 2.33% [at 11.6 µM].

Consider `Cc1cc2c(c(=O)o1)C=C1CC[C@H]([C@H](C)Cn3cnc(=N)c4[nH]cnc43)C[C@@H]1O2`, for which the Potency entry in test [1], in test [2], in test [3], in test [4] and in test [5] was “inactive” throughout.

With `OC1(CN2CCC(COc3noc4cccc(O[C@@H]5CCOC5)c34)CC2)CCOCC1`, the Potency result in test [1], in test [2], in test [3], in test [4] and in test [5] was “inactive” in each case.

With `COc1ccc2nccc(C(=O)CC[C@@H]3CCN(CC#Cc4cc(F)cc(F)c4F)C[C@@H]3C(=O)O)c2c1`, the Potency entry in test [1], in test [2], in test [3], in test [4] and in test [5] was “inactive” in each case.

Take `COC(=O)N1CCC(n2ncc3c(N4CCOCC4)nc(-c4ccc(NC(=O)NC5CC5)cc4)nc32)CC1`: the Potency result in test [1], in test [2], in test [3], in test [4] and in test [5] was “inactive” in each case.

As to `O=C(Nc1cc(C(F)(F)F)cc(C(F)(F)F)c1)c1cnc(Cl)nc1C(F)(F)F`, the Potency entry in test [1], in test [2], in test [3], in test [4] and in test [5] was “inactive” each time.

Take `CCNC(=O)c1noc(-c2cc(Cl)c(O)cc2O)c1-c1ccc(OC)cc1`: the Potency entry in test [1], in test [2], in test [3], in test [4] and in test [5] was “inactive” each time.

For the compound `COCC(=O)NC/C=C/c1ccc2ncnc(Nc3ccc(Oc4ccc(C)nc4)c(C)c3)c2c1`, the Potency result in test [1], in test [2], in test [3], in test [4] and in test [5] was “inactive” each time.

As for `CC(=O)c1c(C)cc2cccc(O)c2c1O[C@@H]1O[C@H](CO)[C@@H](O)[C@H](O)[C@H]1O`, the Potency result in test [1], in test [2], in test [3] and in test [5] was “inactive” in each case. Moreover, in test [4], the Potency is 5.21 µM (active).

On to `C=C(C)C1CC(O)C(C)C12CC(O)C1(C)OC1C2O` (stereo not given), for which the Potency entry in test [1], in test [2], in test [3], in test [4] and in test [5] was “inactive” each time.

Regarding `CCN(CC)CCCS(=O)(=O)N[C@H](CCc1ccccc1)c1nc(Cc2ccc(Br)cc2)no1`, the Potency entry in test [1], in test [2], in test [3], in test [4] and in test [5] was “inactive” in each case.

As for `Cc1cc2c(cc1N1C(=O)c3cccc4c(CCCO)ccc(c34)C1=O)n(C)c(=O)n2C`, the Potency result in test [1], in test [2], in test [3], in test [4] and in test [5] was “inactive” throughout.

Consider `CC(=O)OC1C(OC(=O)c2ccccc2)C2C(C)(C)CCC(OC(C)=O)C2(C)C23CCC(C)(C2)C(=O)CC13` (stereo not given), for which the Potency entry in test [1], in test [2], in test [3], in test [4] and in test [5] was “inactive” each time.
